Reference: PubChem BioAssay (NCATS)
Records with an inconclusive call do not appear. The source made the active and inactive calls. The call rests on the fitted dose curve; in most records, active means well fitted inhibition curve with a large enough effect; inconclusive means small, poorly fitted or top-dose-only effect; inactive means flat fitted curve, though single readings scatter.

Experiments:
Assay in all cases: qHTS profiling for inhibitors of Plasmodium falciparum proliferation (AID 504749); further: nearly all actives have a fitted effect of over 60% in size
Conditions in all cases: P. falciparum in erythrocytes, SYBR Green DNA, 72 h; series mostly up to 28.7 µM
[1] = tested on: CP269
Method in brief: (§1)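 Parasite proliferation within erythrocytes, 72 h exposure. Endpoint: SYBR Green I fluorescence after overnight lysis at room temperature. Controls: 0.29 uM artemisinin, DMSO.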

[2] = tested on: CP286
Method in brief: as §1

[3] = tested on: CP291
Method in brief: as §1

[4] = tested on: CP297
Method in brief: as §1

[5] = tested on: CP305
Method in brief: as §1

[6] = tested on: CP315
Method in brief: as §1

[7] = tested on: CP325
Method in brief: as §1

[8] = tested on: CP329
Method in brief: as §1

[9] = tested on: CP335
Method in brief: as §1

[10] = tested on: DFO2036
Method in brief: as §1

[11] = tested on: DIV14
Method in brief: as §1

[12] = tested on: DIV17
Method in brief: as §1

[13] = tested on: DIV30
Method in brief: as §1

[14] = tested on: Dd2
Method in brief: as §1

[15] = tested on: ECU
Method in brief: as §1

[16] = tested on: FAB9
Method in brief: as §1

[17] = tested on: GB4
Method in brief: as §1

[18] = tested on: HB3
Method in brief: as §1

[19] = tested on: ICS
Method in brief: as §1

[20] = tested on: JCK
Method in brief: as §1

Measured: Potency

NCc1cccnc1
inactive: all assays above

COP(=S)(OC)Oc1ccc(Sc2ccc(OP(=S)(OC)OC)cc2)cc1
inactive: all assays above

CCC1(CC)C(=O)NC(=O)NC1=O
inactive: all assays above

CC(C)(C)OC(=O)c1ncn2c1[C@@H]1CCCN1C(=O)c1c(Br)cccc1-2
not listed: [12] | [19]
inactive: all other assays above

CCC(=O)O[C@H]1CC[C@H]2[C@@H]3CCC4=CC(=O)CC[C@]4(C)[C@H]3CC[C@]12C
inactive: all assays above

CCOC(=O)NC(O)C(Cl)(Cl)Cl (stereo not drawn)
inactive: all assays above

CCN(CC)C(C)C(=O)c1ccccc1 (stereo not drawn)
inactive: all assays above

CC(C)C(Br)C(=O)NC(N)=O (stereo not drawn)
inactive: all assays above

CCCCCCCCC(=O)NCc1ccc(O)c(OC)c1
inactive: all assays above

CC(C)NCC(O)c1ccc(N)c(C#N)c1 (stereo not drawn)
inactive: all assays above

Cc1ncc2n1-c1ccc(Cl)cc1C(c1ccccc1F)=NC2
inactive: all assays above
